Reference: PubChem BioAssay (NCI)
Compounds without any hit were thinned out: in the full panel of roughly 79,000, 15% have a hit. Values without a mark were called inactive. Active and inactive are the calls of the source. Cut-off read from the data, not from the text of the source: active = growth inhibition above about 70%; inactive = the rest.

Legend:
[1] = NCI Yeast Anticancer Drug Screen. Data for the rad50 strain (AID 155);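 note: 0% = growth of vehicle-only cultures of the same strain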; conditions: S. cerevisiae rad50 strain growth inhibition, hits give high values
Method in brief: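 Vehicle-treated cultures provide the reference for the growth inhibition reported for compound-exposed, repair-deficient yeast.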

[2] = NCI Yeast Anticancer Drug Screen. Data for the mec2-1 strain (AID 157); conditions: S. cerevisiae mec2-1 strain, hits give high values
Method in brief: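 Yeast mec2-1 mutant treated with compound. Readout: growth inhibition vs vehicle controls.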

[3] = NCI Yeast Anticancer Drug Screen. Data for the sgs1 mgt1 strain (AID 161);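 note: 0% = growth of cultures given vehicle only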; conditions: S. cerevisiae sgs1 mgt1 strain, hits give high values
Method in brief: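 Inhibition of yeast growth, normalised to vehicle-treated controls, is reported for a strain bearing genetic alterations in DNA damage repair.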

[4] = NCI Yeast Anticancer Drug Screen. Data for the cln2 rad14 strain (AID 165);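 note: 0% = growth equal to vehicle treated cultures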; conditions: S. cerevisiae cln2 rad14 strain, hits give high values
Method in brief: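 cln2 rad14 yeast strain; compound exposure; growth inhibition read vs vehicle controls.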

[5] = NCI Yeast Anticancer Drug Screen. Data for the bub3 strain (AID 167); conditions: S. cerevisiae bub3 mutant strain, hits give high values
Method in brief: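 Mutant yeast screening strain plus compound; vehicle-treated cultures serve as the 0% inhibition reference.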

[6] = NCI Yeast Anticancer Drug Screen. Data for the mlh1 rad18 strain (AID 175); conditions: S. cerevisiae mlh1 rad18 strain growth inhibition, hits give high values
Method in brief: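 Yeast w/ defined DNA-repair lesions; compound exposure; growth vs vehicle controls → % inhibition.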

[7] = at 5.0 µM (retest, dose inferred, filed as 0.5)
[8] = at 50.0 µM (retest, dose inferred, filed as 5.0)

Compound | growth inhibition [1, 7] | growth inhibition [1, 8] | growth inhibition ([1]; at 50.0 µM) | growth inhibition [2, 7] | growth inhibition [2, 8] | growth inhibition ([2]; at 50.0 µM) | growth inhibition [3, 7] | growth inhibition [3, 8] | growth inhibition ([3]; at 50.0 µM) | growth inhibition [4, 7] | growth inhibition [4, 8] | growth inhibition ([4]; at 50.0 µM) | growth inhibition [5, 7] | growth inhibition [5, 8] | growth inhibition ([5]; at 50.0 µM) | growth inhibition [6, 7] | growth inhibition [6, 8] | growth inhibition ([6]; at 50.0 µM)
CCCc1cc2c(cc1COc1ccccc1C(=O)O)OCO2 | -1% | 49% | 56.4% | -4% | 52% | 59.8% | -7% | 25% | 38.4% | -2% | 51% | 33.4% | -6% | 31% | 25.4% | -2% | 58% | 61.4%
CC(C)Cc1cc2c(cc1O)CCC1C2CC[C@@]2(C)C1CC[C@@H]2O (stereo not given in full) | -10% | 97% (active) | 75.8% (active) | -17% | 95% (active) | 80.4% (active) | -12% | 97% (active) | 86.5% (active) | -22% | 98% (active) | 89.3% (active) | -34% | 97% (active) | 87% (active) | -11% | 97% (active) | 88.4% (active)
Cn1c(=O)c2c(nc(CCCCCCCc3nc4c(c(=O)n(C)c(=O)n4C)n3C)n2C)n(C)c1=O | 4% | 5% | 48.9% | 1% | 18% | 23.3% | 2% | 10% | 42% | 2% | 10% | 60.2% | 7% | 4% | 16.7% | -2% | 9% | 35.8%
CC(Cl)C(=O)Nc1cc2ccccc2oc1=O (stereo not given) | -7% | 9% | 10.7% | -3% | 7% | 6.15% | 6% | 4% | 9.2% | 10% | -1% | 0.35% | -5% | -2% | 2.45% | -21% | -3% | -11.2%
CC(=O)c1c(O)c2cccc3c2n(c1=O)CCC3 | 26% | 99% (active) | 97.2% (active) | -13% | 99% (active) | 91.6% (active) | 4% | 98% (active) | 94.9% (active) | 3% | 98% (active) | 71.3% (active) | -2% | 99% (active) | 84.4% (active) | 11% | 98% (active) | 95.3% (active)
CC(C)(Cl)C(Cl)CC/C(CBr)=C(\Cl)CBr (stereo not given) | 10% | 99% (active) | 73.5% (active) | 17% | 99% (active) | 92.3% (active) | -11% | 98% (active) | 92% (active) | 21% | 95% (active) | 90.2% (active) | 4% | 94% (active) | 92% (active) | 11% | 99% (active) | 4.4%
O=[N+]([O-])c1cc(NC(=S)SCc2ccccc2)ccc1Cl | 92% (active) | 98% (active) | 98.8% (active) | 74% (active) | 99% (active) | 99.3% (active) | 92% (active) | 99% (active) | 99.2% (active) | 29% | 97% (active) | 99.1% (active) | 8% | 97% (active) | 99.2% (active) | 91% (active) | 99% (active) | 99.2% (active)
CC(=O)OCC1OC(n2cnc3c(Cl)nc(Cl)nc32)C(OC(C)=O)C1OC(C)=O (stereo not given) | 0% | 0% | 73.7% (active) | 1% | 5% | 54.1% | -1% | 7% | 75.3% (active) | 3% | 3% | 72.6% (active) | 1% | -2% | 70% (active) | -1% | 0% | 74.1% (active)
CC(C)(C)[Si](C)(C)O/N=C\c1cccc(O[Si](C)(C)C(C)(C)C)c1 | -3% | 97% (active) | 48% | -6% | 95% (active) | 12.3% | 0% | 99% (active) | 78.5% (active) | -13% | 97% (active) | 54.8% | 3% | 94% (active) | 36% | -3% | 98% (active) | 76.8% (active)
CCCC(=S)N1CCOCC1 | -1% | -2% | -23.9% | -1% | 1% | -4.05% | -1% | -1% | -3.95% | -10% | -4% | 33.2% | -1% | -1% | 12.4% | -2% | -3% | 26.6%
Nc1ccc(SC23CC4CC(CC(C4)C2)C3)cc1 | 1% | 74% (active) | 94.1% (active) | 0% | 42% | 94.4% (active) | 9% | 78% (active) | 96% (active) | -69% | 61% | 95.1% (active) | 40% | 33% | 95.7% (active) | 10% | 91% (active) | 89.2% (active)
COc1ccccc1/C=C/c1ccnc2ccccc12 | 31% | 97% (active) | 72.7% (active) | 15% | 97% (active) | 90.2% (active) | 24% | 98% (active) | 88% (active) | 13% | 84% (active) | 65.1% | 24% | 97% (active) | 84.8% (active) | 24% | 96% (active) | 91.7% (active)
CC1SC(c2ccc(Cl)cc2)N2C(=O)C(C)SC(c3ccc(Cl)cc3)N2C1=O (stereo not given) | 84% (active) | 91% (active) | 71% (active) | 53% | 91% (active) | 27.1% | 85% (active) | 95% (active) | 30.9% | 84% (active) | 93% (active) | 52.6% | 79% (active) | 94% (active) | 26.1% | 74% (active) | 90% (active) | 60%
CC(=O)OC1CCC2(C)C3CCC4(C)C(CCC4(Br)C(=O)CBr)C3CC(Br)C2(Br)C1 (stereo not given) | -1% | 19% | 68.8% | -5% | 15% | 52.2% | -5% | 10% | 53.4% | -2% | 9% | 26.9% | -3% | 7% | 49.5% | 3% | -3% | 76.4% (active)
c1cc2ccc1C1NCCCN1CCN1CCCNC1c1ccc(cc1)C1NCCCN1CCN1CCCNC21 (stereo not given) | 3% | -11% | -8.3% | -19% | -2% | -22.6% | -14% | 3% | -2% | -25% | -8% | 53.2% | -1% | -1% | 4.1% | -28% | -14% | -31.4%
CC(C)CCOc1ccc(/C=C\C(=O)O)cc1 | 3% | 30% | 61.1% | -2% | 41% | 81.5% (active) | -3% | 38% | 30.1% | -1% | 87% (active) | 93.9% (active) | 1% | 54% | 71% (active) | 6% | 43% | 75% (active)
CC(C)c1cc(=O)c2cc3[nH]c4ccccc4c3cc2[nH]1 | -2% | 92% (active) | 49.9% | -2% | 87% (active) | 52.8% | -69% | 96% (active) | 50.9% | -18% | 81% (active) | 68.5% | -2% | 94% (active) | 10.6% | -9% | 86% (active) | 54.2%
C(=C/c1cnnc2ccccc12)/c1ccccn1 | 5% | 79% (active) | 67.2% | 8% | 43% | 6.2% | 6% | 44% | 14.8% | 0% | 42% | 45.8% | -7% | 28% | -4.45% | 1% | 42% | 38.4%
O=C(CCCCOCCCCC(=O)OCC1CCCO1)OCC1CCCO1 (stereo not given) | -1% | -2% | 9.1% | 0% | 2% | 16.9% | -91% | 4% | 45% | 2% | -9% | 10.3% | -4% | -3% | 13.5% | -1% | -12% | 18.1%
O=C(O)COc1c(Cl)c(Cl)c(Cl)c(Cl)c1Cl.[Cu+2] | 28% | 98% (active) | 88% (active) | 20% | 99% (active) | 93.7% (active) | 42% | 99% (active) | 92.7% (active) | 7% | 99% (active) | 86% (active) | 9% | 99% (active) | 89.2% (active) | 22% | 99% (active) | 86.3% (active)
